Source: PubChem BioAssay AID631 (The Scripps Research Institute Molecular Screening Center, 2007)
The whole screen tested about 200,000 compounds, of which about 810 (0.41%) were called active. This is one part of a sample in which actives are shown more often than they occur. No stated cut-off is given here; in the data, active means activation above about 19%; inactive means the rest.

Each compound was assayed against Peroxisome proliferator-activated receptor gamma (Homo sapiens) (UniProt P37231) (assay: PPARgamma agonists recruiting SRC-1 coactivator, primary screen, biochemical (AID 631;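 further: 0% = DMSO and 100% = reference agonist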)). Details: PPARgamma-SRC-1 coactivator recruitment biochemical assay; at 8 µM; stronger effect = higher value.
Sequence of Peroxisome proliferator-activated receptor gamma (Homo sapiens) (P37231 whole entry, looked up): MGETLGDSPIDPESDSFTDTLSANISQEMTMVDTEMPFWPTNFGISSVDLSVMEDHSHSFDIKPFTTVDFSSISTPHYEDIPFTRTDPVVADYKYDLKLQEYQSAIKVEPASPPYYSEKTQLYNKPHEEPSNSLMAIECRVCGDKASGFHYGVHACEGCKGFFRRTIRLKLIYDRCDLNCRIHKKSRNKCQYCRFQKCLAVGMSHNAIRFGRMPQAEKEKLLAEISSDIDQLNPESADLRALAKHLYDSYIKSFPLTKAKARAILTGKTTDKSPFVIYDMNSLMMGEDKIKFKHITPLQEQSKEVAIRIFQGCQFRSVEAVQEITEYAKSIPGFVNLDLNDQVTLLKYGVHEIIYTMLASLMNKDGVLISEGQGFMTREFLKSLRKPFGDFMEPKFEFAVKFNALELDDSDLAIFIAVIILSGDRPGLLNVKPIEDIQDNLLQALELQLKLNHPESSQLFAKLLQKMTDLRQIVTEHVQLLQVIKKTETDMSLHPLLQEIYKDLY
`Cc1ccc2nc(-c3cccc(Br)c3)cc(C(=O)Nn3cnnc3)c2c1` was tested, and the activation was -0.9% (inactive).
With `Cc1cc(C)c2c(c1)cc(C)c1nnc(SCC(=O)Nc3cc(C)on3)n12` the activation was 22.2% (active).
With `CSc1c(SCc2ccccc2)cnn(Cc2ccccc2)c1=O` the activation was 24% (active).
`CCOC(=O)c1ccccc1C(=O)N1CCOCCOCCOCC1` was tested, and the activation was -0.2% (inactive).
`COc1cccc(CNC(=O)Cc2csc(Nc3nc(=S)[nH]c4ccccc34)n2)c1` was tested, and the activation was -3.6% (inactive).
With `Cc1ccc(OCC(=O)Nc2ccc(-c3nc4ncccc4o3)cc2)cc1` the activation was 19.5% (active).
`Cc1ccc(-c2nc(C)sc2CC(=O)O)cc1` was tested, and the activation was -2% (inactive).
In the case of `Nc1ccc(Nc2ccccc2)cc1`, the activation is reported as 20.9% (active).
For `CCn1c(CNC(=O)c2ccco2)nnc1SCC(=O)Nc1cccc(F)c1`, the activation was 1.6% (inactive).
For `COC(=O)c1c(C)[nH]c(C)c1-c1ccc([N+](=O)[O-])cc1`, the activation was -0.7% (inactive).
`Cc1cccc2nc(CSc3nc4[nH]ncc4c(=O)n3-c3cccc(Cl)c3)cc(=O)n12` was tested, and the activation was 3.8% (inactive).
In the case of `COc1cccc2c1CCC(NC(C)=O)C2=O` (stereo not drawn), the activation is reported as 0.5% (inactive).
In the case of `COCC1CCCN(Cc2nc(-c3ccc4c(c3)OCO4)no2)C1` (stereo not drawn), the activation is reported as 10.9% (inactive).
For `Cc1ccc(OCC(=O)OC(C)CN(C)Cc2ccccc2)cc1` (stereo not drawn), the activation was 5% (inactive).
For `Cc1cccc(NC(=O)c2cc([N+](=O)[O-])ccc2N2CCN(C)CC2)c1`, the activation was 10.3% (inactive).
For `CCOC(=O)CNC(=O)N1c2ccccc2Sc2ccccc21`, the activation was 8.4% (inactive).
In the case of `Cc1cn(C)c(=O)n(C)c1=O`, the activation is reported as 3.8% (inactive).
With `Cc1n[nH]c(=S)n1/N=C/c1ccc(Br)o1` the activation was 7.5% (inactive).
`COC(=O)C[n+]1cccc2ccccc21` was tested, and the activation was 4.1% (inactive).
With `COc1cccc(NC(=S)NCc2ccccn2)c1` the activation was 2.4% (inactive).
In the case of `CCn1c(=O)cc(SCC(=O)NCCC2=CCCCC2)c2ccccc21`, the activation is reported as 13.8% (inactive).
For `COc1cccc(CNC(=O)CCC2CCCN(C(=O)c3ccoc3C)C2)c1` (stereo not drawn), the activation was 11.7% (inactive).
In the case of `CC(C)(C)CC(=O)Nc1nnc(SCC(=O)NCc2cccs2)s1`, the activation is reported as 10.6% (inactive).
In the case of `COc1cccc(NC(=S)NC(=O)c2c(Cl)c(C)nn2C)c1`, the activation is reported as 30.8% (active).
In the case of `Cn1c(SCC(=O)Nc2ccc(Br)cc2F)nnc1-c1ccco1`, the activation is reported as 0.1% (inactive).
For `O=C(C1CCN(S(=O)(=O)c2cccs2)CC1)N1CCCCCC1`, the activation was -1.2% (inactive).
In the case of `CC(=O)Nc1ccc(OCC(=O)NCc2ccc(C)cc2)cc1`, the activation is reported as -5.7% (inactive).
`CN(CCc1cnn(C)c1)Cc1cn(C)nc1-c1ccccc1F` was tested, and the activation was -5.8% (inactive).
`CC1CN(CCCOc2ccccc2-c2ccccc2)CC(C)O1` (stereo not drawn) was tested, and the activation was 6.7% (inactive).
In the case of `Cc1cc(N2C(=O)C(=O)/C(=C(/O)c3ccc(Cl)cc3)C2c2cccc(Br)c2)no1` (stereo not drawn), the activation is reported as 20.6% (active).
In the case of `COc1ccc2c(Cl)c(C(=O)NCc3ccco3)sc2c1`, the activation is reported as -0.6% (inactive).
`COCCN(C(=O)c1ccccc1F)c1c(N)n(Cc2ccccc2)c(=O)[nH]c1=O` was tested, and the activation was -2.5% (inactive).
`Cc1nc(-c2ccccc2)sc1C(=O)/C=C/c1ccccc1` was tested, and the activation was -1.9% (inactive).
`CCOC(=O)CC(=O)CSc1nc(-c2ccccc2)cc(-c2ccc(Cl)cc2)c1C#N` was tested, and the activation was 22.2% (active).
With `Cn1c(=O)cc(SCC(=O)N2CCCC2)c2cc(Cl)ccc21` the activation was 53.4% (active).
`CC(Sc1nncn1C)C(=O)Nc1cc(C(F)(F)F)ccc1N1CCOCC1` (stereo not drawn) was tested, and the activation was -2.1% (inactive).
For `Cc1nn(CC(=O)NCc2ccccn2)c(C)c1[N+](=O)[O-]`, the activation was 5.4% (inactive).
`C/C(=N\NC(=O)OC(C)(C)C)c1ccc[nH]1` was tested, and the activation was -0.7% (inactive).
For `Cc1ccc(NC(=O)CC2C(=O)N(Cc3ccccc3)C(=S)N2NC(=O)c2cccc(F)c2)c(C)c1` (stereo not drawn), the activation was -0.5% (inactive).
`COc1cc(OC)c(C2=NOC(C(=O)Nc3c(C)n(C)n(-c4ccccc4)c3=O)C2)cc1Cl` (stereo not drawn) was tested, and the activation was 3.3% (inactive).
For `Cc1ccc2c(c1)C1CN(C)CCC1N2C(=O)c1ccccc1NS(=O)(=O)c1ccc(F)cc1C` (stereo not drawn), the activation was 1.7% (inactive).
With `CSCCC(=O)N1CCCC(CNC(=O)c2ccccc2Cl)C1` (stereo not drawn) the activation was 6% (inactive).
With `O=C(Nc1nnc(Cc2ccc(Cl)cc2)s1)c1cccnc1` the activation was 0% (inactive).
For `NC(=O)CSc1oc(-c2cccs2)nc1S(=O)(=O)c1ccccc1`, the activation was 20.3% (active).
`O=C(CSCc1ccc(Cl)cc1)N1CCCCC1` was tested, and the activation was 2% (inactive).
`O=C(Cc1ccccc1Cl)N1CCN(c2ccccn2)CC1` was tested, and the activation was -1% (inactive).
With `COc1ccc(OC)c(-c2csc(NC(=O)C3=NNC(=O)CC3)n2)c1` the activation was -3.7% (inactive).
With `COc1ccc(-c2ccc(CCC(=O)O)n2NC(=O)c2ccc(C(C)(C)C)cc2)cc1` the activation was 4.4% (inactive).
For `O=C(Cc1cc(=O)[nH][nH]1)N/N=C/c1ccccc1[N+](=O)[O-]`, the activation was 1.6% (inactive).
In the case of `CCc1nc2ccccc2c(C(=O)OC2CCCCC2=O)c1C` (stereo not drawn), the activation is reported as 12.2% (inactive).
With `C=C(C)CNC(=S)N/N=C/c1ccccc1OCC(=O)O` the activation was 4.6% (inactive).
For `O=C1CN(C(=O)COC(=O)c2cnc(Cl)c(Cl)c2)c2ccccc2N1`, the activation was 8.3% (inactive).
In the case of `O=C(O)/C=C\C(=O)Nc1ccc(OCc2ccccc2)cc1`, the activation is reported as 5.5% (inactive).
`Cc1ccc(Nc2ccccc2N)cc1` was tested, and the activation was 7.5% (inactive).
`S=C(NN=C1CCN(Cc2ccccc2)CC1)NC1CCCCC1` was tested, and the activation was -1.7% (inactive).
In the case of `O=C(O)C1C2CC2CN1C(=O)c1ccc(Cl)cc1Cl` (stereo not drawn), the activation is reported as 4.2% (inactive).
`Cc1nnc(SCCCCSc2nnc(C)c(=O)[nH]2)[nH]c1=O` was tested, and the activation was 4.2% (inactive).
In the case of `Cc1nn(C)c(C(=O)NNC(=S)NC2CCCCC2)c1Cl`, the activation is reported as -8.4% (inactive).
In the case of `Cc1ccc(C(=O)Oc2coc(CSc3nnc(NC(=O)c4cccs4)s3)cc2=O)cc1C`, the activation is reported as -0.6% (inactive).
In the case of `COc1ccc(NC(=O)c2ccccc2CC[N+](=O)[O-])cc1`, the activation is reported as 3.6% (inactive).
`CS(=O)(=O)N(CC(=O)NC1CCCC1)Cc1ccc(F)cc1` was tested, and the activation was 6.9% (inactive).
`CCN1CC(CN(C)Cc2nc(-c3ccc(Cl)cc3)no2)CC1=O` (stereo not drawn) was tested, and the activation was -3.9% (inactive).
For `O=C(COc1cccc2ccccc12)Nc1cc(S(=O)(=O)N2CCOCC2)ccc1N1CCOCC1`, the activation was 5.6% (inactive).
For `CCOP(=O)(OCC)C(Nc1ccc([N+](=O)[O-])cc1)c1ccc(Cl)cc1` (stereo not drawn), the activation was -6.5% (inactive).
With `CCOc1cnc(-c2c(-c3ccccc3Cl)noc2C)o1` the activation was 9.5% (inactive).
`COC(=O)c1[nH]c2ccccc2c1NS(=O)(=O)c1ccc(OC)cc1OC` was tested, and the activation was 6.1% (inactive).
With `COc1ccc2c(Cl)c(-c3nnco3)sc2c1` the activation was 24.2% (active).
In the case of `CCOc1cccc(C(=O)Nc2cccnc2)c1`, the activation is reported as 4.5% (inactive).
With `Cn1c(=O)cc(SCC(=O)N2CCN(C(=O)c3ccco3)CC2)c2ccccc21` the activation was 49.4% (active).
For `Cc1ccc(Cc2cnc(NC(=O)/C(C#N)=C/c3ccc(-c4cccc([N+](=O)[O-])c4)o3)s2)cc1`, the activation was 2.6% (inactive).
`Cc1cc(NC(=O)CSc2nnc(Nc3ccccc3F)s2)no1` was tested, and the activation was -0.2% (inactive).
`Cc1cc2cc(CN(Cc3cccs3)Cc3nnnn3CC3CCCO3)c(=O)[nH]c2cc1C` (stereo not drawn) was tested, and the activation was -4.1% (inactive).
In the case of `Cc1cccc(OCc2ccc(C(=O)Nc3ccc(F)cc3)cc2)c1`, the activation is reported as 8.1% (inactive).
With `CCCCn1c(=O)c(C(C)=O)c(O)c2ccccc21` the activation was 0.5% (inactive).
In the case of `C=CCNC(=O)CSc1nc2sc(C)c(C)c2c(=O)[nH]1`, the activation is reported as 1.1% (inactive).
With `Cc1ccc(OCC(=O)Nc2ccc(S(=O)(=O)Nc3ccccn3)cc2)cc1` the activation was 2.2% (inactive).
In the case of `O=C1CCCN1CCCNC(=S)Nc1ccc(F)c(Cl)c1`, the activation is reported as -5.5% (inactive).
For `CC(C)NC(=O)NC(=O)CSc1nnc(-c2ccccc2F)n1N`, the activation was 1.8% (inactive).
